Laboratory results reported in the supplement of paper PMC12669032.

Key:
Experiment in all cases: growth AUC relative to DMSO control (median of replicates) (fraction); higher = more growth (less inhibition), active = hit call of the paper
Conditions in all cases: 20 µM; 24 h;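 active = AUC reduced over 20% with Padj below 0.05 in at least 2 of 3 replicates; inactive = otherwise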
[1] = tested on: Akkermansia muciniphila
Outline: (§1)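 Area under the growth curve was normalised to the plate median of solvent-only wells, except on the industrial chemical plate, where row and column medians were used. Curves came from gut bacterial monocultures grown anaerobically at 37 °C in mGAM with 20 µM compound (1% DMSO), starting at OD600 0.05 and read at OD600 every hour for 24 h. The minimum OD of each curve was set to 0, and values are medians of three biological replicates grown on separate days.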

[2] = tested on: Bacteroides caccae
Outline: as §1

[3] = tested on: Bacteroides clarus
Outline: as §1

[4] = tested on: Bacteroides dorei
Outline: as §1

[5] = tested on: Bacteroides stercoris
Outline: as §1

[6] = tested on: Bacteroides thetaiotaomicron
Outline: as §1

[7] = tested on: Bacteroides uniformis
Outline: as §1

[8] = tested on: Bifidobacterium longum subsp. longum
Outline: as §1

[9] = tested on: Clostridium difficile
Outline: as §1

[10] = tested on: Collinsella aerofaciens
Outline: as §1

[11] = tested on: Coprococcus comes
Outline: as §1

[12] = tested on: Escherichia coli ED1a
Outline: as §1

[13] = tested on: Escherichia coli IAI1
Outline: as §1

[14] = tested on: Eubacterium rectale
Outline: as §1

[15] = tested on: Fusobacterium nucleatum subsp. animalis
Outline: as §1

[16] = tested on: Lactobacillus gasseri
Outline: as §1

[17] = tested on: Lactobacillus paracasei
Outline: as §1

[18] = tested on: Odoribacter splanchnicus
Outline: as §1

[19] = tested on: Parabacteroides distasonis
Outline: as §1

[20] = tested on: Parabacteroides merdae
Outline: as §1

Measured: growth AUC

CN(C)C(=S)[S-].CN(C)C(=S)[S-].[Zn+2]
inactive: [1] 0.76 | [2] 0.876 | [3] 0.965 | [4] 0.857 | [7] 0.819 | [8] 0.884 | [9] 0.945 | [10] 0.969 | [11] 0.834 | [12] 0.953 | [13] 0.906 | [15] 0.993 | [16] 0.976 | [17] 0.966 | [19] 0.954
active: [5] 0.799 | [6] 0.694 | [14] 0.563 | [18] 0.384 | [20] 0.699

N#Cc1nn(-c2c(Cl)cc(C(F)(F)F)cc2Cl)c(N)c1S(=O)C(F)(F)F (stereo not given)
inactive: [1] 1.07 | [2] 0.964 | [3] 0.881 | [4] 0.897 | [5] 0.95 | [6] 0.986 | [7] 0.895 | [8] 0.951 | [9] 0.966 | [10] 1.04 | [11] 1 | [12] 1.01 | [13] 0.981 | [14] 0.951 | [15] 0.974 | [16] 0.811 | [17] 0.98 | [18] 0.93 | [20] 0.87
active: [19] 0.714

O=c1oc2ccccc2c(O)c1C1CC(c2ccc(-c3ccccc3)cc2)Cc2ccccc21 (stereo not given)
active: [3] 0.66 | [5] 0.00795 | [6] 0.76 | [19] 0.0292 | [20] 0.0278
inactive: [1] 0.831 | [2] 0.895 | [4] 0.904 | [7] 0.858 | [8] 0.886 | [9] 0.803 | [10] 0.975 | [11] 0.946 | [12] 1 | [13] 0.959 | [14] 0.502 | [15] 1.02 | [16] 0.574 | [17] 0.887 | [18] 0.959

Fc1ccc(C2(Cn3cncn3)OC2c2ccccc2Cl)cc1 (stereo not given)
inactive: [1] 0.955 | [2] 1.01 | [3] 0.93 | [4] 0.956 | [5] 1.02 | [6] 0.941 | [7] 0.953 | [8] 0.935 | [9] 0.995 | [10] 0.99 | [11] 0.969 | [12] 1.02 | [13] 1.01 | [15] 0.95 | [16] 0.996 | [17] 0.942 | [18] 0.864 | [19] 0.968 | [20] 0.933
active: [14] 0.72

CCCSP(=S)(OCC)Oc1ccc(SC)cc1 (stereo not given)
inactive: [1] 0.897 | [2] 0.998 | [3] 0.958 | [4] 1 | [5] 1.06 | [6] 0.979 | [7] 0.998 | [8] 0.971 | [9] 1.01 | [10] 1.04 | [11] 1.04 | [12] 1.01 | [13] 0.959 | [14] 0.985 | [15] 1.07 | [16] 0.946 | [17] 1.02 | [18] 1.07 | [19] 0.98 | [20] 0.996

O=c1oc2ccccc2c(O)c1C1CC(c2ccc(OCc3ccc(C(F)(F)F)cc3)cc2)Cc2ccccc21 (mixture of isomers)
inactive: [1] 0.908 | [2] 0.919 | [4] 1.02 | [6] 0.97 | [7] 0.989 | [11] 0.858 | [12] 1.03 | [13] 1.04 | [15] 1.02 | [18] 0.989
active: [3] 0.548 | [5] 0.176 | [8] 0.525 | [9] 0.0158 | [10] 0.788 | [14] 0.431 | [16] 0.484 | [17] 0.631 | [19] 0.031 | [20] 0.251

Cc1ccc(-c2c(Cl)nc(C#N)n2S(=O)(=O)N(C)C)cc1
inactive: [1] 0.913 | [2] 0.844 | [3] 0.817 | [4] 0.904 | [5] 0.931 | [6] 0.906 | [8] 1.03 | [9] 0.96 | [10] 1.02 | [11] 1.03 | [12] 0.944 | [13] 1.02 | [14] 0.992 | [15] 1.09 | [16] 1 | [17] 1.03 | [18] 0.989 | [20] 0.818
active: [7] 0.639 | [19] 0.551

O=C(Nc1ccccc1)N(Cc1ccc(Cl)cc1)C1CCCC1
inactive: [1] 0.953 | [2] 0.983 | [3] 0.991 | [4] 0.991 | [5] 0.972 | [6] 0.964 | [7] 0.969 | [8] 1.02 | [9] 1.03 | [10] 0.98 | [11] 0.94 | [12] 1 | [13] 0.99 | [14] 1.03 | [15] 0.985 | [16] 1.01 | [17] 1.06 | [18] 1.03 | [19] 0.893 | [20] 0.922

ClC1C(Cl)C(Cl)C(Cl)C(Cl)C1Cl (mixture of isomers)
inactive: [1] 0.921 | [2] 0.981 | [3] 0.932 | [4] 1.01 | [5] 0.826 | [6] 0.986 | [7] 0.916 | [8] 0.921 | [9] 0.982 | [10] 1 | [11] 1.03 | [12] 1.01 | [13] 0.981 | [14] 0.936 | [15] 0.966 | [16] 1.08 | [17] 1 | [18] 0.935 | [19] 1.04 | [20] 0.949

CC(C)N1C(=O)c2ccccc2NS1(=O)=O
inactive: [1] 1.21 | [2] 0.999 | [3] 0.999 | [4] 0.946 | [5] 1 | [6] 1.01 | [7] 0.977 | [8] 1.06 | [9] 0.98 | [10] 0.967 | [11] 1.05 | [12] 0.972 | [13] 0.97 | [14] 1.1 | [15] 1.01 | [16] 0.945 | [17] 0.932 | [18] 0.992 | [19] 0.787 | [20] 1.02

CCOC(=O)c1cn2nc(OP(=S)(OCC)OCC)cc2nc1C
active: [18] 0.692 | [19] 0.662
inactive: [1] 1.14 | [2] 0.973 | [3] 0.945 | [4] 0.904 | [5] 0.876 | [6] 0.991 | [7] 0.834 | [8] 1.05 | [9] 0.988 | [10] 0.967 | [11] 0.952 | [12] 0.981 | [13] 0.97 | [14] 1.13 | [15] 0.938 | [16] 0.908 | [17] 0.911 | [20] 0.909

O=C(Nc1ccccc1)Nc1cnns1
inactive: [1] 0.941 | [2] 0.868 | [3] 0.921 | [4] 0.918 | [5] 1.04 | [6] 0.941 | [7] 1.01 | [8] 1.03 | [9] 0.936 | [10] 0.969 | [11] 0.971 | [12] 0.91 | [13] 0.884 | [14] 1 | [15] 0.955 | [16] 0.925 | [17] 1.09 | [18] 0.938 | [19] 0.94 | [20] 0.955

O=[N+]([O-])c1ccc(O)c([N+](=O)[O-])c1
inactive: [1] 1.07 | [2] 0.987 | [3] 0.939 | [4] 0.98 | [5] 0.867 | [6] 0.889 | [7] 0.946 | [8] 1 | [9] 0.973 | [10] 0.992 | [11] 0.904 | [12] 0.998 | [13] 0.998 | [14] 1.02 | [15] 0.927 | [16] 1.06 | [17] 0.97 | [18] 0.673 | [19] 0.948 | [20] 0.985

Oc1ccccc1-c1ccccc1
inactive: [1] 1.03 | [2] 1.04 | [3] 1.03 | [4] 1.02 | [5] 1.04 | [6] 1.01 | [7] 1.01 | [8] 0.965 | [9] 1.04 | [10] 1.01 | [11] 1 | [12] 1.02 | [13] 1.05 | [14] 0.984 | [15] 0.988 | [16] 1.08 | [17] 0.923 | [18] 1.03 | [19] 0.976 | [20] 1.04

O=C1C(Cl)=C(Cl)C(=O)c2ccccc21
inactive: [1] 0.907 | [2] 0.987 | [3] 0.987 | [4] 0.958 | [5] 0.962 | [6] 0.996 | [7] 0.986 | [8] 0.904 | [9] 0.912 | [10] 0.988 | [11] 1.05 | [12] 1.02 | [13] 0.973 | [14] 1.34 | [15] 1.02 | [16] 0.929 | [17] 0.941 | [18] 0.797 | [19] 0.938 | [20] 0.967

COC(=O)N(C(=O)N1CO[C@@]2(C(=O)OC)Cc3cc(Cl)ccc3C2=N1)c1ccc(OC(F)(F)F)cc1
inactive: [1] 0.961 | [2] 0.952 | [3] 0.965 | [4] 0.982 | [5] 0.965 | [6] 0.873 | [7] 0.98 | [8] 0.83 | [9] 0.916 | [10] 0.884 | [11] 0.857 | [12] 0.946 | [13] 0.939 | [14] 1.09 | [15] 0.92 | [16] 0.654 | [17] 0.896 | [18] 0.994 | [19] 0.808 | [20] 0.901
